Source: PubChem (National Center for Advancing Translational Sciences (NCATS))
Only some compounds are listed: those with a hit (about 1.8% of all), similar ones and a draw of the others.
GLP1R inv ag = qHTS of GLP-1 Receptor Inverse Agonists (Inhibition Mode) | Glucagon-like peptide 1 receptor (Homo sapiens), P43220 | actives 1.6% (n = 410,000) | HEK293 GLP-1R CRE-luciferase, luminescence, 24 h; GLP-1R form is constitutively active | Potency, µM (titrated, usually from 38.3 µM), inactives show at the highest dose activity change, negative = inhibition, usual class: inhibitors; further: on the % scale 0 is the no-effect control and ±100 the full control effect; nearly all actives have a fitted effect of over 55% in size
Target sequence (P43220 whole entry, looked up): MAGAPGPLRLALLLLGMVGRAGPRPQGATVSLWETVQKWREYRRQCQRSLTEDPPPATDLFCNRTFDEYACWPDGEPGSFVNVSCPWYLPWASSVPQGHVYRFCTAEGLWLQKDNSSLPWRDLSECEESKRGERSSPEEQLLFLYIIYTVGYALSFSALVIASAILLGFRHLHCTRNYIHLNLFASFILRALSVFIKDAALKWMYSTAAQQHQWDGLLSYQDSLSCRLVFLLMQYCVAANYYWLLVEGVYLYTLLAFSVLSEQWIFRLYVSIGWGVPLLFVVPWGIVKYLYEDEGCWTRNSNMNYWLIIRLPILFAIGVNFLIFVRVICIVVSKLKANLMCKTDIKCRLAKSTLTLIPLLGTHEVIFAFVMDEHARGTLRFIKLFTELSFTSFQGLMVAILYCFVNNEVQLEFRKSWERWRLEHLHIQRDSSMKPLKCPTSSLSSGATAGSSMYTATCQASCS
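Luminescence readout: a drop in cAMP-driven luciferase signal flags inverse agonism at a constitutively active GLP-1R stably expressed in HEK293. Compound exposure lasted 24 hr at 37 deg C, 5% CO2.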
PTHR1 agonist = qHTS for PTHR1 Agonists: Primary Screen. Parathyroid hormone/parathyroid hormone-related peptide receptor (Homo sapiens), Q03431. HEK293 GP2 PTHR1 cells, GloSensor cAMP luminescence, 1 h. Potency, µM (highest dose often 115 µM), without a hit: at the top dose activation, actives largely listed as activators. actives 0.075% (n = 410,000); further: nearly all actives have a fitted effect of over 55% in size
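HEK-293-derived GP2 cells expressing PTHR1 and a GloSensor cAMP reporter, 3,000/well, plated overnight, given luciferin plus IBMX (each 0.5 mM as added) for 1 h at 37 °C, then compound for 1 h at 37 °C. Luminescence was read after 15 min at room temperature.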
GCN5L2 inh = qHTS Assay for Inhibitors of GCN5L2. Potency, µM (titrated, usually from 58.9 µM), inactives show top-dose activity change, negative = inhibition, usual class: inhibitors. Histone acetyltransferase KAT2A (Homo sapiens), Q92830. AID 504327, 2011. actives 0.21% (n = 390,000). GCN5L2 HAT assay, ThioGlo1 CoA-SH fluorescence; further: on the % scale 0 is the no-effect control and ±100 the full control effect
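Titration-based screen in which CoA formation is detected via maleimide probe ThioGlo1 (50uM) turning fluorescent on thiol reaction; substrates H3(1-25) 75uM and acetyl-CoA 70uM, GCN5L2 20nM, 20 min incubation at room temperature.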
GLP1R ag = qHTS of GLP-1 Receptor Agonists | HEK293 GLP-1R CRE-luciferase, luminescence, 4-6 h; cells express a hypersensitive GLP-1R form | Potency, µM (top dose mostly 45.6 µM), for the others: at the highest dose activation, most hits filed as activators | actives 0.007% (n = 380,000) | AID 624172, 2012; further: % of control where 0% means no effect
RGS4 inh = Inhibitors of Regulator of G Protein Signaling (RGS) 4: qHTS; Regulator of G-protein signaling 4 (Homo sapiens), P49798; Potency, µM (series often up to 114 µM), for the others: top-dose activity change, negative = inhibition, actives largely listed as inhibitors; Transcreener GDP fluorescence polarization, RGS4-accelerated GTP hydrolysis; AID 504845, 2011; actives 0.039% (n = 390,000); further: on the % scale 0 is the no-effect control and ±100 the full control effect; nearly all actives have a fitted effect of over 75% in size
Target sequence (P49798 whole entry, looked up): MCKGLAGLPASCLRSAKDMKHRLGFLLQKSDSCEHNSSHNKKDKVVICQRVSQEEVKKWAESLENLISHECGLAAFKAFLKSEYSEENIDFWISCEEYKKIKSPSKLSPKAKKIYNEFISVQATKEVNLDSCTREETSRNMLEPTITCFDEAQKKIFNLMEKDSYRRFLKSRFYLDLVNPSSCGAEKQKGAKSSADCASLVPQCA
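MLSMR compounds (23 nl, pin-transferred) preincubated 10 min at room temperature with a 500nM (2x) first reagent, then RGS4 at 900nM (2x) plus Transcreener GDP mix added; fluorescence polarization (620/688 nm) read before and after 90 min at 30 °C.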
GLP1R cytotox = qHTS of GLP-1 Receptor Inverse Agonists: Cytotox Screen; HEK293 cAMP-luciferase reporter cells, luminescence, 24 h; AID 624418, 2012; actives 0.13% (n = 410,000); Potency, µM (doses to about 38.3 µM), inactives show at the top dose activity change, negative = inhibition, hits mostly inhibitors;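 further: loss of luciferase light is scored as toxicity; on the % scale 0 is the no-effect control and ±100 the full control effect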
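Compound-treated cells are incubated 24 hr at 37 deg C under 5% CO2 after a 12 hour attachment period, then luciferase detection reagent is added and luminescence is measured following 12 min at room temperature; lowered signal indicates toxicity.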
* hit, by the source's call; i = inactive; ? = inconclusive; . = no result given; [ ] = dose if it differs, or a comment. The call rests on the fitted dose curve; in most records, active means well fitted curve in the direction sought with a large enough effect; inconclusive means small, poorly fitted or top-dose-only effect, or another doubt; inactive means no such curve, though single readings can be large; an effect the other way counts as inactive or inconclusive. Potency means the concentration at half of the fitted maximal effect.

SMILES | GLP1R inv ag | PTHR1 agonist | GCN5L2 inh | GLP1R ag | RGS4 inh | GLP1R cytotox
Cc1ccc(C(=O)C2CN3CCC2CC3)cc1 (stereo not given) | 7.1µM* | -9%[57.5 µM] | -3% | 2% | 6% | -10%
Cc1[nH]ccc2c1[nH]c1cc(=O)ccc12 | -29% | i | ? | -9% | -10% | -7%
Cc1ccccc1C(=O)Oc1cccc(Nc2ncnc3ccccc23)c1 | 11µM* | i | . | -16% | -34% | -25%
O=c1c2ccccc2sn1-c1ccc(Cl)cc1 | ? | -52% | . | -3% | . | -7%
CCCN1CCC[C@@H]2Cc3cn[nH]c3C[C@H]21 | . | . | 14% | . | . | .
COc1cccc(-n2c(O)c(C=NCCN3CCOCC3)c(=O)[nH]c2=O)c1 | 3% | i | 14µM* | -10% | 12% | 0%
CCN1C[C@]2(COC(=O)c3ccccc3N3C(=O)CC(C)C3=O)CC[C@H](OC)[C@@]34C5C[C@@H]6[C@@H](OC)C[C@@](O)(C5[C@H]6OC)[C@](O)([C@@H](OC)C23)[C@@H]14 (stereo not given in full) | . | . | -13% | . | ? | .
NC(=O)CNC(=O)[C@H](Cc1ccccc1)NC(=O)[C@H](CCCN=C(N)N)NC(=O)[C@@H](N)Cc1ccc(O)cc1 | . | . | -10% | . | ? | .
FC(F)OC(F)(F)C(F)Cl (stereo not given) | . | . | 2% | 0% | . | .
CC(=O)C(O)C(c1ccccc1)c1c(O)c2ccccc2oc1=O (stereo not given) | . | . | -18% | . | . | .
Cc1cccc(NC(=O)Oc2ccc(Cl)c3cccnc23)c1 | 10µM* | i | . | 14% | . | ?
Cc1cccc(Cn2c(C)c(C)c3cc(C(=O)NCc4ccco4)ccc32)c1 | ? | i | -2% | . | -6% | ?
CCc1ccc(-c2nc(CN3CCCC(C(=O)N4CCN(c5cc(Cl)ccc5C)CC4)C3)c(C)o2)cc1 (stereo not given) | 4.5µM* | -32% | -9% | . | 11% | ?
CNCC(O)c1cccc(OC(=O)c2ccccc2C)c1 (stereo not given) | -8% | i | -1% | 1% | 14%[11.4 µM] | 16%
O=C(COc1ccc2ccccc2c1)N1CCN(Cc2c[nH]c3ccccc23)CC1 | 11µM* | -86% | -4% | -2% | -49% | -32%
COC(=O)C1=C(c2ccc(F)cc2OCc2ccccc2)C[C@@H]2CC[C@H]1N2C(=O)NCc1ccccc1Br | -5% | -23% | -8% | 1% | -15% | 1%
O=[N+]([O-])c1ccc(Cl)c([N+](=O)[O-])c1 | ? | -42% | -12% | -17% | -51% | ?
C#CCOCCOCCOCCNc1nc(N2CCN(C(=O)CCCCCCCCCCNC(=O)Cn3cc(C[C@@H](C)O)nn3)CC2)nc(N2CCN(C(=O)CCCCCCCCCCNC(=O)[C@H](CCCCN)n3cc(C[C@@H](C)CC)nn3)CC2)n1 | ? | 18µM* | -13% | -12% | ? | ?
CNc1cc(Cl)c2nonc2c1[N+](=O)[O-] | ? | -21% | ? | -11% | -32% | 7.9µM*
Cc1ccccc1-n1c(/C=C/c2c(C)[nH]c3ccccc23)nc2ccccc2c1=O | 4µM* | i | -10% | . | 6% | -11%
CCOC(=O)C(O)(c1ccc(NC(=O)c2ccc(Cl)c(Cl)c2)cc1)C(F)(F)F (stereo not given) | 5µM* | -15% | -9% | 1% | -37% | -19%
CCC(C)N1CCN(C(=O)COc2ccc3ccccc3c2)CC1 (stereo not given) | ? | -13% | -3% | 7% | -23% | -9%
CN(C(=O)Oc1ccc(C(=O)c2ccc(Cl)cc2)cc1)c1ccccc1 | 10µM* | -30% | -11% | 1% | -16% | -4%
CC12CCC(O)CC1CCC1C2CCC2(C)C(C3=CC(=O)OC3)C(O)CC12O (stereo not given) | ? | i | . | -18% | -23% | -2%
CC(C)n1c(/C=C/[C@H](O)C[C@H](O)CC(=O)O)c(-c2ccc(F)cc2)c2ccccc21 | 3.2µM* | -18% | -14% | -3% | -1% | -23%
SMILES | GLP1R inv ag | PTHR1 agonist | GCN5L2 inh | GLP1R ag | RGS4 inh | GLP1R cytotox
CCOc1ccc(NCc2cccn2-c2nnc(N3CCC(C(=O)NCc4ccc(C)cc4)CC3)s2)cc1 | ? | -32% | -14% | . | 0% | -1%
COc1cc(C2c3cc4c(cc3OC(C)(N3CCCC3)C2C)OCO4)cc(OC)c1OC (stereo not given) | ? | -22% | . | -3% | -36% | ?
COc1cc2nc(Nc3cccc(F)c3)nc(N)c2cc1OC | 10µM* | -17% | -12% | 6% | 27% | ?
C[C@H]1[C@@H](OS(=O)(=O)O)C[C@@H]2C[C@H]([C@@H](O)c3cc(=O)[nH]c(=O)[nH]3)NC3=NC[C@H]1N32 | 2.5µM* | -16% | . | -10% | -2% | .
Cc1cccc(Nc2nc(N)c([N+](=O)[O-])c(NCc3ccccc3)n2)c1 | ? | i | -7% | ? | 4% | ?
CC(C)c1ccc(C(=O)CC2(O)C(=O)N(CCc3ccccc3)c3ccc(Cl)cc32)cc1 (stereo not given) | ? | i | -15% | -13% | 9% | ?
Cc1cccc(Nc2nc(NCc3ccco3)c3ccccc3n2)c1 | 2.2µM* | -45% | -6% | -12% | -12% | ?
O=C(NCCN1CCC(n2c(=O)[nH]c3ccccc32)CC1)c1ccc2ccccc2c1 | ? | -24% | . | 1% | . | -11%
C=CCOc1c(Br)cc(/C=N/n2c(CC)n[nH]c2=S)cc1Br | -16% | i | -1% | 1% | -3% | ?
CC(OC(=O)COc1ccc(Nc2ccccc2)cc1)C(=O)N(C)c1ccccc1 (stereo not given) | ? | -33% | -6% | 1% | 21% | -21%
COC(=O)C1=C(c2ccc(F)cc2OCc2ccccc2)C[C@@H]2CC[C@H]1N2C(=O)NCc1ccccc1C(F)(F)F | 13µM* | -6% | -8% | 7% | -16% | -18%
Cc1ccc2nc(-c3ccccc3)cc(C(=O)N3CCN(c4ccccc4O)CC3)c2c1 | 10µM* | -23% | -2% | -7% | 24% | ?
